# Nrf2 inh = inhibitors of Nrf2 signaling. A549 ARE-Fluc reporter, luciferase luminescence, 18-24 h. Potency, µM (highest dose often 46 µM), for the others: at the highest dose activity change, negative = inhibition, hits mostly inhibitors. 360,000 compounds, 2.1% hits. AID 504444; further: on the % scale 0 is the no-effect control and ±100 the full control effect; nearly all actives have a fitted effect of over 60% in size
#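 In this cell-based qHTS, ARE-driven firefly luciferase in A549 cells reports Nrf2 activity; the luminescent signal after BugLite lysis is the measured value, with a prior CellTiter-Fluor read for cell health.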
# Nrf2 ARE act = activates Nrf2 signaling | AREc32 ARE-luciferase reporter (MCF7-derived line), luminescence, 24 h | 410,000 compounds, 0.31% hits | Potency, µM (doses to about 46.1 µM), for inactives: at the top dose activation, actives largely listed as activators | AID 624171; further: % of control where 0% means no effect; nearly all actives have a fitted effect of over 65% in size
#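 Luciferase luminescence (Steady-Glo, 30 min at room temperature) served as the read-out of ARE activation in AREc32 cells treated with compounds for 24 hr at 37 deg C.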
# ELG1 repair inh = ELG1-dependent DNA repair inhibition. 330,000 compounds, 2.3% hits. HEK293T ELG1-luciferase reporter, luminescence, 16 h; DNA damage induced by 5-fluorouridine. Potency, µM (series often up to 46.1 µM), for inactives: top-dose activity change, negative = inhibition, actives largely listed as inhibitors; further: on the % scale 0 is the no-effect control and ±100 the full control effect; nearly all actives have a fitted effect of over 55% in size
#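 Luminescence from the luciferase reporter, measured 30 min after ONE-Glo reagent at room temperature, was the read-out. Beforehand, 2,000 cells per well were exposed for 16 hr at 37 °C to 5-fluorouridine together with compound or vehicle.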
# A549 tox = A549 cytotoxicity, counter-screen for Nrf2 inhibitors | A549 ARE-Fluc cells, CellTiter-Fluor viability, 18-24 h | Potency, µM (titrated, usually from 46 µM), inactives show at the top dose activity change, negative = cytotoxicity, usual class: inhibitors | 390,000 compounds, 0.16% hits | AID 504648; further: on the % scale 0 is the no-effect control and ±100 the full control effect
#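 A549 ARE-Fluc cells in 5% FBS OPTI-MEM, 5000 cells/well, rested 2 h then exposed to compounds in concentration-response for 18-24 h at 37 °C. Viability by CellTiter-Fluor fluorescence (Ex 405/Em 525) after 30 min; luciferase luminescence (BugLite, 15 min, RT) read afterwards.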
# Numbers without * were called inactive; u = inconclusive; x = not tested or not shown; ! = not confirmed by another sample; [ ] = remark or other dose. The list is not random: actives were taken first. Their share in the collection is about 3.7%. The call rests on the fitted dose curve; in most records, active means well fitted curve in the direction sought with a large enough effect; inconclusive means small, poorly fitted or top-dose-only effect, or another doubt; inactive means no such curve, though single readings can be large; an effect the other way counts as inactive or inconclusive. Potency means the concentration at half of the fitted maximal effect.
SMILES,Nrf2 inh,Nrf2 ARE act,ELG1 repair inh,A549 tox
CCc1ccccc1-n1c(SCC(=O)NC)nnc1-c1ccco1,-6.8%,0.0%,-0.4%,5.6%
COc1ccccc1N(CC(=O)NCCSCc1ccccc1)S(=O)(=O)c1ccc(C)cc1,14.6µM*!,-0.1%,u,-2.5%
CS(=O)(=O)c1nc(S(=O)(=O)c2ccc(Cl)cc2)c(N2CCC(C(N)=O)CC2)s1,-49.3%,u,-22.5%,-10.1%
CCCCOc1ccc(S(=O)(=O)n2c(C)nc3ccccc32)cc1,7.31µM*,0.3%,-13.9%,-17.9%
Cc1cccc(OCC(=O)Nc2nnc(-c3ccco3)s2)c1,u,7.2%,0.0%,0.4%
O=C(NCCCN1CCCC(O)C1)c1cc(COc2ccc(F)cc2F)on1 (stereo not given),4.0%,3.7%,4.7%,6.9%
Cc1nn(Cc2ccc(C(=O)NN)o2)c(C)c1Cl,16.2%,6.1%,u,0.0%
CCN1CCN(C(C(=O)NC2CCCCC2)c2ccnc3ccccc23)CC1 (stereo not given),x,-1.1%,x,x
CC(=O)Nc1ccc2nc(NC(=O)c3ccc([N+](=O)[O-])o3)sc2c1,u,u,20.6µM*,u
COc1cnc(-c2ccccn2)nc1Sc1ccc(C)cc1,2.0%,0.4%,23.1µM*,-10.1%
CCOc1cc(/C=C2\SC(=N)N(c3nccs3)C2=O)ccc1OCCN1CCOCC1,18.4µM*,0.3%[9.22 µM],u,20.6µM*
COC(=O)c1sc(NC(=O)c2ccc([N+](=O)[O-])o2)c(C#N)c1C,u,u,4.61µM*,21.5%
O=C1Nc2ccccc2Oc2cc([N+](=O)[O-])cc(Oc3ccccc3)c21,u,8.1%,-27.7%,-0.2%
CN(C)S(=O)(=O)c1cccc(-c2nn(-c3ccccc3)cc2/C=C(\C#N)c2nc3ccccc3[nH]2)c1,u,0.3%,2.59µM*,-10.6%
O=C(CN1CC[n+]2c(-c3ccccc3)csc21)c1ccc(Br)cc1,12.9%,3.4%,16.4µM*,2.6%
CC(C)N(C(=O)/C=C/c1cccc([N+](=O)[O-])c1)C(C)C,4.4%,14.1µM*,17.7%,0.1%
C1=CC(c2cc3ccccc3o2)OC(CCc2ccccc2)C1 (stereo not given),5.6%,3.1%,9.9%,-0.2%
COc1cccc(NC(=O)CSc2ccc(-c3sc(C)nc3C)nn2)c1,u,2.3%,20.6µM*,-12.6%
COc1ccc(NS(=O)(=O)c2ccc3c(c2)CC(C)N3C(=O)C2CCC2)cc1OC (stereo not given),x,-0.8%,x,u
COc1ccc(OC)c(NC(=O)C(C)SCc2nc3sc(C)c(C)c3c(=O)[nH]2)c1 (stereo not given),-10.6%,0.0%,u,3.8%
O=C(NNc1nc(-c2ccc(F)cc2)cs1)c1ccccc1,14.6µM*,-0.7%,u,u
CCCS(=O)(=O)N1CCN(S(=O)(=O)c2ccccc2[N+](=O)[O-])CC1,0.0%,0.3%,-12.5%,-7.0%
CCOC(=O)C1C(C(=O)OC)=C(c2ccc(F)cc2)c2ccccc2N1S(=O)(=O)C(F)(F)F (stereo not given),-21.0%,-0.6%,u,-10.5%
COc1ccc(-c2c(-c3cc(OC)cc(OC)c3)n(C)c3ccc(-c4ccc(S(N)(=O)=O)cc4)cc23)cc1,u,-3.3%,u,5.8%
CN(C)S(=O)(=O)c1ccc(C(=O)NCCN2C(=O)S/C(=C\c3cccnc3)C2=O)cc1,18.2%,14.6%,0.0%,-0.7%
SMILES,Nrf2 inh,Nrf2 ARE act,ELG1 repair inh,A549 tox
Cc1ccc2[nH]c(=O)c3cc(C(=O)N4CCN(C(=O)c5ccco5)CC4)sc3c2c1,1.1%,-0.1%,16.4µM*,1.8%
S=c1[nH]nc(COc2ccccc2)n1/N=C/C=C/c1ccco1,10.0%,12.6µM*,1.8%,0.1%
Cc1cc(C(=O)N2CCCC(Nc3ccccc3)C2)c2ccc(F)cc2n1 (stereo not given),1.6%,0.8%,1.9%,-6.5%
Cc1ccc(-c2c3c(nc4sc(C(N)=O)c(N)c24)CCCC3)o1,-17.2%,2.5%,u,u
CC(C)C(CCNC1CCN(C)CC1)c1ccc(Cl)cc1 (stereo not given),0.0%,3.5%,23.1µM*,u
CCCCNC(=O)CCCn1c(=O)c2ccccc2n(Cc2ccc(Cl)cc2)c1=O,-17.3%,0.0%,x,-7.0%
O=C(COc1ccccc1F)N1CCCc2ccccc21,2.1%,2.3%,21.7%,0.2%
COc1cccc(NC(=O)CN(C)C(=O)/C=C/c2cn(Cc3ccccc3)nc2-c2cccnc2)c1,-25.1%,-0.5%,14.6µM*,-4.5%
Cc1cccc(-c2nnn3c2nc(NCCc2ccc(S(N)(=O)=O)cc2)c2ccccc23)c1,21.5%,4.1%,2.59µM*,-0.1%
CCN(CC)S(=O)(=O)c1ccc(C(=O)NCCN2C(=O)S/C(=C\c3cccnc3)C2=O)cc1,11.5%,4.6%,14.6µM*,17.3%

# Screening data as filed in PubChem BioAssay.
